From PubChem
Hits are enriched below; roughly 1.9% of the tested compounds scored in any of these assays.
bovine MsrA act – bovine MsrA enzyme activators, primary screen, biochemical, absorbance, HTS; purified bovine MsrA, absorbance read-out; Methionine sulfoxide reductase A (Bos taurus); activation, % at 10.6 µM; 360,000 tested, 0.3% active; in the data active means activation above about 7.5%;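 further: 0% = vehicle and 100% = reference activator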
MsrA inhibitor – bovine MsrA enzyme inhibitors, primary screen, biochemical, absorbance, HTS; 360,000 tested, 0.75% active; inhibition, % at 15.5 µM; purified bovine MsrA, absorbance read-out; AID 651718, 2012; Methionine sulfoxide reductase A (Bos taurus); in the data active means inhibition above about 4.5%;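 further: 0% = vehicle wells with enzyme and 100% = reference inhibitor wells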
PLCg1 inh – PLC-gamma1 enzyme inhibitors, primary screen, biochemical, fluorescence, purified enzyme; inhibition, % at 12.2 µM; 1-phosphatidylinositol 4,5-bisphosphate phosphodiesterase gamma-1 (Homo sapiens), P19174; fluorogenic substrate; 370,000 tested, 0.84% active; AID 720700, 2013; in the data active means inhibition above about 9.5%
PLCb3 inh – human PLC-beta3 inhibitors, primary screen, biochemical, fluorescence; 1-phosphatidylinositol 4,5-bisphosphate phosphodiesterase beta-3 (Homo sapiens), Q01970; Purified PLC-beta3, fluorogenic substrate; inhibition, % at 12.2 µM; 370,000 tested, 0.18% active; AID 720704, 2013;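 further: 0% = median of compound wells on plate and 100% = full blocker control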
Target sequence (Q01970 whole entry, looked up): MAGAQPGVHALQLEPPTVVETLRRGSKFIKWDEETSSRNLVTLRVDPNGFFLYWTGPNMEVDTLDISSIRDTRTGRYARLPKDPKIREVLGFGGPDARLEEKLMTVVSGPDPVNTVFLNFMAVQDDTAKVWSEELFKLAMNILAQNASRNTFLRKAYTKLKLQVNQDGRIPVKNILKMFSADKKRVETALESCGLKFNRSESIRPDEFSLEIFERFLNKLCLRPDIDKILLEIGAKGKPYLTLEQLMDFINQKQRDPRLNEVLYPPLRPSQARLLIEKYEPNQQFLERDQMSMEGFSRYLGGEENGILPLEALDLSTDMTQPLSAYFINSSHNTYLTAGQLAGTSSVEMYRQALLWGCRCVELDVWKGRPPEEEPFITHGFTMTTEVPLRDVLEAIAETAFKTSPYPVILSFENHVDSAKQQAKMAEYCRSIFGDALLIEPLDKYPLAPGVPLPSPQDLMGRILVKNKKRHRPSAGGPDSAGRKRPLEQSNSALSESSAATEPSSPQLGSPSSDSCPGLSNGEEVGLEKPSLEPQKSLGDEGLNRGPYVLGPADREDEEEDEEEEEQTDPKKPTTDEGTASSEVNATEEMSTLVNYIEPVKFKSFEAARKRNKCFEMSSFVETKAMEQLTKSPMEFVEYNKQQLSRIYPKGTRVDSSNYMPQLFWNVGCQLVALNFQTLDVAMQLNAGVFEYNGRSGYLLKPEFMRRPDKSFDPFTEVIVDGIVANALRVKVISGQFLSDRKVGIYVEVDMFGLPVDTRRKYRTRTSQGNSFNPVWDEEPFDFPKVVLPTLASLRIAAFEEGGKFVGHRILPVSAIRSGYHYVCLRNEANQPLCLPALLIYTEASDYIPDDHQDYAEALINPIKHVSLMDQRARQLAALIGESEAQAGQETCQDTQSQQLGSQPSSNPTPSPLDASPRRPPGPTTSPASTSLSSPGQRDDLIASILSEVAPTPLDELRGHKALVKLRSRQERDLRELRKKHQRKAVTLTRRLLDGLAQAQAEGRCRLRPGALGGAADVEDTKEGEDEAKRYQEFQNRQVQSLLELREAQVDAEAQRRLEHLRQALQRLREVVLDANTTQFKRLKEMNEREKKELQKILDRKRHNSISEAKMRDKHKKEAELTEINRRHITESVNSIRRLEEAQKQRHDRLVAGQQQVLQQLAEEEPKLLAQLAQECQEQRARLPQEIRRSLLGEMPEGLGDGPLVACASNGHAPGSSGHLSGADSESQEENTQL
PLCgamma1 ctr – PLC-gamma1 enzyme inhibitors, counter-screen for PLC-beta3 inhibitor project, biochemical, fluorescence; shares compounds with PLCg1 inh; purified PLC-gamma1, fluorogenic substrate; 3,300 tested, 3.1% active; inhibition, % at 12.3 µM; AID 743258, 2014; in the data active means inhibition above about 9.5%
PLCb3 confirm – PLC-beta3 inhibitor confirmation, biochemical, fluorescence, purified enzyme. 3,300 tested, 1% active. AID 743261, 2014. inhibition, % at 12.3 µM. shares compounds with PLCg1 inh. fluorogenic substrate fluorescence
* = called active by the depositor; / = not tested or not shown. Unless noted, no stated cut-off is given here; in the data, active means inhibition above about 11%; inactive means the rest.

SMILES	bovine MsrA act	MsrA inhibitor	PLCg1 inh	PLCb3 inh	PLCgamma1 ctr	PLCb3 confirm
C[C@H](CO)N1C[C@H](C)[C@H](CN(C)Cc2cccc(F)c2)Oc2ncc(C3=CCCC3)cc2C1=O	/	0.3	-2.0	-4.5	/	/
COC(=O)c1ccc(COC(=O)c2cc3ccccc3oc2=O)cc1	-2.2	0.8	-4.1	-5.7	/	/
COc1ccccc1Cc1c(C(C)(C)C)nc2c(C)cc(Br)cn12	/	1.4	-34.4	-44.2	/	/
C[C@H](CO)N1C[C@H](C)[C@@H](CN(C)C(=O)Nc2ccccc2)Oc2c(NS(=O)(=O)c3ccccc3)cccc2C1=O	0.0	0.7	-0.5	0.6	/	/
OCCC1CN(Cc2cccc3nonc23)CCN1Cc1ccsc1 (stereo unspecified)	-5.2	1.9	10.5*	3.2	1.4	0.2
O=C1NC(Cc2ccccc2)c2nc3cc(F)ccc3c(=O)n2-c2ccccc21 (stereo unspecified)	/	1.1	11.1*	-0.6	-5.4	-4.6
CC(=O)Nc1ccc(S(=O)(=O)NCc2cn3ccsc3n2)cc1	-4.7	0.9	10.9*	11.2*	-9.7	-1.5
COC(=O)C1=C(C)N(C)C(=NCc2ccccc2)NC1CCc1ccccc1 (stereo unspecified)	/	-0.8	0.3	3.3	/	/
O=C(O)c1[nH]c2ccccc2c1C(c1cc(Cl)cc([N+](=O)[O-])c1O)c1c(C(=O)O)[nH]c2ccccc12	-3.6	0.1	16.1*	-6.5	31.3*	-0.9
Cn1cccc1CC(=O)NN=C/C=C\c1ccco1	/	/	-11.2	-9.1	/	/
COc1cc(CSc2nc(-c3ccccc3)cc(=O)[nH]2)cc(OC)c1	-3.7	/	/	/	/	/
O=[N+]([O-])c1cc([N+](=O)[O-])c(Oc2cccnc2Br)cc1NN1CCCCC1	-4.3	3.3	10.9*	10.3	5.2	4.5
CCOC(=O)c1csc(N)n1	-4.0	-2.7	8.2	1.5	/	/
Cc1c(NC(=O)/C(C#N)=C/c2ccc(-c3cccc(Cl)c3)o2)c(=O)n(-c2ccccc2)n1C	0.3	2.2	8.1	0.8	/	/
CCOC(=O)C(CNc1ccc(OCc2ccccc2)cc1)NC(=O)c1ccccc1 (stereo unspecified)	/	0.1	-0.5	-0.4	/	/
Cc1ccc(S(=O)(=O)N2C3CCCCC3O[C@H]2CC(=O)c2ccccc2)cc1 (stereo partly specified)	/	0.3	2.6	2.0	/	/
CC1(C(=O)NS(=O)(=O)c2ccc(Cl)s2)CCN1C(=O)C1(c2ccccc2)CCCC1 (stereo unspecified)	-12.5	-0.2	3.7	2.6	/	/
OC(c1ccccc1)(c1ccccc1)C1CCN(CCCOc2cccnc2)CC1	/	-0.6	-1.3	-0.1	/	/
Nc1ccc(C(=O)N/N=C/c2ccc(N3CCOCC3)s2)cc1	0.1	2.9	-88.1	-140.2	/	/
CC(C)C[C@H]1COc2ccc(Cl)cc2S(=O)(=O)N1	/	-0.5	-1.3	0.5	/	/
Nc1nc2c(ncn2[C@@H]2O[C@H](C(=O)N[C@H](Cc3ccccc3)C(=O)O)[C@@H](O)[C@H]2O)c(=O)[nH]1	/	0.7	0.9	1.1	/	/
COC(=O)[C@]12C[C@H](CC(=O)N3CCSCC3)C(=O)N(Cc3ccc(Cl)cc3Cl)C1=C[C@H](C(C)C)O[C@@H]2C1CC1	/	/	-2.6	-1.2	/	/
O=C(NCc1cccs1)c1ccc([N+](=O)[O-])cc1	-1.4	0.8	10.0*	12.2*	-9.2	-5.9
CCC(Cc1ccccc1)NC(=O)C1CCN(S(=O)(=O)c2ccc3c(c2)CC(C)N3C(C)=O)CC1 (stereo unspecified)	-4.0	-0.1	11.7*	5.2	0.8	-1.6
O=S(=O)(Cc1ccc(Cl)cc1)C1CCCCC1O (stereo unspecified)	-1.0	1.3	11.2*	4.5	-4.3	-0.7
SMILES	bovine MsrA act	MsrA inhibitor	PLCg1 inh	PLCb3 inh	PLCgamma1 ctr	PLCb3 confirm
COc1ccc(-c2nnc(SCC(=O)NCc3cccs3)n2CC(C)C)cc1	-6.8	0.9	10.2*	8.8	-3.0	0.9
O=S(=O)(c1ccc(F)c(F)c1)N1CCN(Cc2ccc3c(c2)OCO3)CC1	-3.9	-0.3	11.5*	4.2	-0.3	0.0
CCOC(=O)[C@@]12CCCC3=C1N(CCC3)C(=O)[C@H]2CC(=O)N1CCCCC1	/	/	-0.1	-0.8	/	/
COC(=O)C1=C(C)N(Cc2cccc(C(F)(F)F)c2)C(=NCc2ccc(C(F)(F)F)cc2)NC1c1ccc(F)cc1 (stereo unspecified)	/	-2.0	5.3	2.5	/	/
CCN(CC)C(=O)c1[nH]cnc1C(=O)N[C@H](C)c1ccccc1	-0.3	1.7	8.4	13.8*	-0.2	-1.5
COc1ccccc1CNC(=O)CN(Cc1ccc(Cl)cc1)S(C)(=O)=O	-4.1	1.9	3.3	11.0*	-3.4	2.1
O=C(Nc1nc(COc2ccccc2)cs1)C12CC3CC(CC(C3)C1)C2	-0.5	-0.1	9.1	11.2*	7.5	8.6
O=C(COC(=O)c1ccccc1C(=O)OCC(=O)NCCc1c[nH]c2ccccc12)NCCc1c[nH]c2ccccc12	-3.2	-0.1	9.9*	5.1	9.6*	2.8
Cc1cccc(N2CCN(S(=O)(=O)c3cc4c(cc3Cl)NC(=O)CO4)CC2)c1C	0.6	0.6	10.4*	1.1	1.6	-2.7
CCn1cc(/C=C(\NC(=O)c2cc(OC)c(OC)c(OC)c2)C(=O)NCCN2CCOCC2)c2ccccc21	-4.4	1.8	-1.5	-9.7	/	/
COC(=O)[C@H](C(C)C)N(CCCc1cn(Cc2ccc(C)cc2)nn1)S(=O)(=O)c1ccc(F)cc1Br	/	/	-2.7	-0.4	/	/
CC(C)N1CCC1(C)C(=O)Nc1ccc2scnc2c1 (stereo unspecified)	0.9	-1.0	-0.6	3.2	/	/
COc1ccc(NC(=O)/C=C/c2cccc(F)c2)cn1	-0.1	0.0	-1.2	0.1	/	/
CN(C)/C(Cn1cncn1)=C1/N=C(c2ccccc2)OC1=O	-13.4	3.4	3.0	3.3	/	/
COc1ccc(N2CCN(CCCNC(=O)CCc3cccc(F)c3)CC2)cc1	/	/	0.3	-1.3	/	/
O=C(CNCc1ccc(Cl)cc1)Nc1ccc2c(c1)OCCO2	2.2	0.0	10.2*	0.9	-5.6	1.3
O=C(NC1CC[C@@]23CCCN2C(=O)CCC[C@H]3C1)c1ccccc1 (stereo partly specified)	/	/	-0.4	-1.6	/	/
O=S(=O)(N1CCOCC1)N1CCCN(S(=O)(=O)N2CCOCC2)CC1	-2.0	-0.1	10.6*	5.8	-0.5	4.5
N=C(N)SCc1cn(-c2ccccc2)nc1-c1ccc(Br)cc1	2.5	-0.2	9.5*	4.9	7.2	1.3
CCOC(=O)C1CCN(C(=O)COc2ccc(Br)cc2)CC1	-0.3	0.8	11.4*	6.6	-3.9	-0.4
COc1ccc(N(CC(=O)Nc2cccc(OC)c2)S(=O)(=O)c2c(C)nn(C)c2C)cc1	-11.9	0.8	0.0	-2.2	/	/
C=CCn1c(SCc2cccc(OC)c2)nnc1-c1ccncc1	-9.1	-0.2	11.9*	-0.2	-0.3	-2.8
COC(=O)c1cc2c(c3c4cc(F)ccc4n(S(=O)(=O)c4cccc(C)c4)c13)C(=O)N(C)C2	/	0.6	-14.5	-20.0	/	/
